ChEMBL document CHEMBL3988442, “University of Dundee, Small-Polar-MMV Screening Library” (2021)
About 13,000 (27%) of roughly 48,000 compounds showed an effect of 50% or more. The list shows a part of the results.

test system: Wolbachia pipientis; test: Anti-Wolbachia Cell-Based Screen; assay type: functional; set-up: scale not given: in the data most compounds retested in dose-response had high values; conditions: 5 µM

Row | SMILES | Percent Effect
1 | COc1cccc(-n2cc(CN(C)C(=O)c3cnc(O)cn3)cn2)c1 | -3.404%
2 | O=C(C1=CCCC1)N1C[C@@H]2COC[C@]2(COCc2ccncc2)C1 | 94.55%
3 | CN(C)S(=O)(=O)c1cccc(NC(=O)Cc2ccon2)c1 | -6.04%
4 | CC(=O)Nc1cccc2c1ccn2CC(=O)Nc1ncc[nH]1 | 101.7%
5 | CN(C)c1ccc(C(=O)NCC2(c3ccccc3)CCOCC2)cc1 | 9.489%
6 | CC(C)c1nnc(CNC2CCCN(Cc3noc(C4CC4)n3)C2)o1 (centres undefined) | 144.7%
7 | CCOCCn1nc(C)cc1C(=O)N1CC[C@](C)(O)[C@H](C)C1 | -22.18%
8 | CC(=O)N1CC2(CCN(C(=O)c3ccc4c(c3)OCCO4)CC2)C1 | -3.523%
9 | Cc1nc2n(n1)CCN(S(=O)(=O)c1ccc(Cl)cc1)C2 | -10.09%
10 | CCOCCCNc1ncc(-c2cccc(F)c2)c(-c2nccn2C)n1 | 61.85%
11 | CNC(=O)C1CCCN(c2nc(-c3ccco3)nc3c2CCNCC3)C1 (centres undefined) | -9.477%
12 | CCn1cnnc1Cn1cccc(C(F)(F)F)c1=O | -0.03218%
13 | Cc1ocnc1C(=O)N1CCN(CCOc2ccccc2)CC1 | 109.9%
14 | Cc1cc(C[C@@H]2COC[C@@H]2NC(=O)CN2CCCN(C)CC2)on1 | -4.417%
15 | CC(C)n1ncc2c1NC(=O)CC21C(=O)Nc2c(Cl)cc(Cl)cc21 (centres undefined) | -10.03%
16 | CS(=O)(=O)N1CCC(C(=O)NC(Cc2ccsc2)c2nccs2)CC1 (centres undefined) | -7.112%
17 | Cc1n[nH]c(C)c1CN(C)C(C(=O)O)c1ccc2c(c1)OCO2 (centres undefined) | 109.5%
18 | Cc1cccc(OCC(=O)NS(=O)(=O)Cc2ccccc2)c1 | 1.498%
19 | CCc1nsc(N2CCc3sccc3C2)n1 | 12.97%
20 | O=C(c1cccs1)N1CCCn2c(nc(CN3CCCC3)cc2=O)C1 | -6.505%
21 | CCn1c(NCc2ccco2)nc2c(C)nn(C)c2c1=O | 25.01%
22 | CC(Nc1cccc(CN2CCOC2=O)c1)C(=O)NC(N)=O (centres undefined) | 6.904%
23 | CCOc1cc(C)ccc1NS(=O)(=O)c1cc(C)c(C(=O)O)s1 | -7.525%
24 | Cn1cccc1CNCC1CCCn2cc(C(C)(C)C)nc21 (centres undefined) | 4.297%
25 | Cc1noc(C(C)C)c1C(=O)NCC1CCN(c2ccccc2)C1 (centres undefined) | -7.701%

Row | SMILES | Percent Effect
26 | Cn1cnc2c1CCN(CCCc1ccccc1)C2 | 0.7928%
27 | COc1cc(C)nc(N2CCN(C(=O)CN(C)C3CC3)CC2)n1 | -6.068%
28 | COC(=O)c1ccccc1NC(=O)c1nc2ccccc2n(C)c1=O | 2.974%
29 | CCN1CCC(CNC(=O)Nc2cccnc2OC)CC1 | 15.3%
30 | CC1=Nc2c(c(=O)[nH]n2C(C)C)C(c2ccsc2)S1 (centres undefined) | 124.6%
31 | O=C(CCn1cccn1)NS(=O)(=O)N1CCCc2ccccc21 | -12.53%
32 | CCn1nc(C)c2nc(C(C)C)nc(NCCCO)c21 | 5.791%
33 | CCOCc1nc(N2CCOCC2)sc1C(=O)NCCCc1ccco1 | 102.3%
34 | CC(=O)Nc1nc(C(=O)N2CCCCC2Cn2cc(C)cn2)cs1 (centres undefined) | 67.59%
35 | NC(=O)Cn1cc(NC(=O)NCC2CCN(c3ccccc3)C2)cn1 (centres undefined) | 6.849%
36 | FC(F)(F)CCc1ccnc(N2CCN(Cc3ccncc3)CC2)n1 | -2.758%
37 | CC(=O)NCCC(=O)Nc1cccc(N2CCN(CC3CC3)CC2)c1 | 8.668%
38 | COc1cccc(N2CCN(Cc3ccc4occc4c3)CC2=O)c1 | 113.8%
39 | CCc1csc(C2CCCN(C(=O)c3ccc(OC)nn3)C2)n1 (centres undefined) | 3.799%
40 | CCOc1ccc(C#N)cc1NCC(=O)Nc1cc(C)no1 | 4.952%
41 | O=C(c1ccncc1F)N1CCOC(c2cccc(O)c2)C1 (centres undefined) | -9.281%
42 | Cc1nn(CC(=O)O)c(C)c1NS(=O)(=O)c1cc2ccccc2s1 | 90.4%
43 | COc1cnc(CN2CCN(CC(C)C)C(=O)C2C)cc1O (centres undefined) | -7.655%
44 | CCc1nc(CCNc2ncccc2C#N)sc1C | -8.813%
45 | CC(C)Cc1nc(CS(=O)(=O)c2ccccc2)no1 | -7.933%
46 | Cc1nn(C)c2ncnc(N3CCCC(OCc4cccnc4)C3)c12 (centres undefined) | 4.594%
47 | Nc1ncnc2nc(C3CCN(C(=O)Cc4ccc(F)cc4)C3)ccc12 (centres undefined) | 118.1%
48 | CN1CCN(Cc2ccncc2)C(=O)C12CCN(c1nccs1)CC2.O=C(O)C(F)(F)F.O=C(O)C(F)(F)F | -19.3%
49 | O=C(Cc1ccccn1)N1CCN(C(=O)CC2CCCC2)CC1 | 111.6%
50 | CC(C)c1ccc(C(CN)N2CCc3sccc3C2)cc1 (centres undefined) | 134.3%

Row | SMILES | Percent Effect
51 | COc1ncccc1-c1nc(-c2ccccn2)nn1C1CCN(C)CC1 | -6.109%
52 | Cc1ccc(CN2CC[C@H]3[C@H]2CC(=O)N3c2ccsc2)o1.O=C(O)C(F)(F)F | 12.94%
53 | Cc1ccc(-n2cc(CN3CCOCC(CN(C)C)C3)cn2)cc1C (centres undefined) | -29.82%
54 | Cc1ccccc1CN1C[C@@H]2CC[C@H](C1)N(CC1CCC1)C2=O | -3.68%
55 | O=C1NCCCC[C@@H]1NC(=O)C1(N2CCCCC2)Cc2ccccc2C1 | 94.83%
56 | Cc1c(S(=O)(=O)N2CCCCC2c2nnc(-c3cccs3)o2)cnn1C (centres undefined) | 114.5%
57 | CCN1CCN(C2CCN(Cc3ncc(C(C)(C)C)o3)CC2)C1=O | -2.934%
58 | CCNC(=O)NC(=O)C(C)N1CCCc2cc(OC)ccc2C1 (centres undefined) | -0.429%
59 | COc1ccc(F)c(F)c1CN1CCC2(CC1)[C@H](O)C[C@@H]2OCCN | 1.725%
60 | CC(C)N1CCC(CC(=O)NCCc2cc(O)ncn2)CC1 | -16.23%
61 | Cc1cc(NC(=O)N2CCC[C@@H]2CO)nn1-c1cccc(Cl)c1 | -10.34%
62 | Cc1ncncc1C(=O)Nc1cnn(CC(=O)NC2CCCC2)c1 | 0.1635%
63 | CC(C)C(=O)N(C)Cc1nc(N2CCCC2)ncc1-c1ccncc1.Cl | 82.87%
64 | COc1ccc(OC2CCN(C(=O)c3ccc(C(C)=O)s3)CC2)cc1 | -8.42%
65 | COc1ccc(C2CN(c3nc(C)cc(C)n3)CCN2C(C)=O)cc1 (centres undefined) | 87.97%
66 | CN1CCOC(CNC(=O)CCCOCCc2ccccc2)C1 (centres undefined) | -8.698%
67 | CCC(C)NC(=O)c1cncc(Br)c1 (centres undefined) | 12.99%
68 | Cc1ccc(CCc2nc(C3CCOC3)no2)o1 (centres undefined) | 90.49%
69 | NC(=O)c1nc(-c2ccc(Cl)cc2Cl)oc1N | 118.4%
70 | O=C(c1ccncn1)N1CCO[C@H]2[C@@H](OCc3cccnc3)CC[C@@H]21 | -20.63%
71 | CCCc1nccn1-c1ccncc1 | 13.78%
72 | CN(Cc1nccn1C)c1nccc(N2CCCC(O)C2)n1 (centres undefined) | 5.071%
73 | COc1ccc2c(c1)CC(NCc1cccc(OCC(N)=O)c1)CC2 (centres undefined) | 2.98%
74 | COc1nccnc1-c1cccc(-c2ccn(CC3COCCO3)n2)c1 (centres undefined) | -15.38%
75 | COc1ccc(C(=O)NCCCNc2ncccn2)cc1F | -6.702%

Row | SMILES | Percent Effect
76 | CCN(CCCNc1ncnc2cc(F)c(F)cc12)S(C)(=O)=O | -17.06%
77 | COc1cccc(C(C)N2CCN(S(=O)(=O)CCCF)CC2)c1 (centres undefined) | 11.55%
78 | CS(=O)(=O)NCc1cc(-c2cc(F)cc(F)c2)nc(N2CCCC2)n1 | 85.03%
79 | CC(C(=O)N1CCN(c2ccc(F)cc2)CC1)n1ccnc1 (centres undefined) | 2.016%
80 | Cc1nc(N2CCN(C(=O)c3cccs3)CC2)cc(-n2cccc2)n1 | 0.4402%
81 | CCC(NC(=O)c1ccc(OC)nn1)c1nc(C(F)(F)F)cs1 (centres undefined) | -7.754%
82 | CCCN1CCCC2(CCN(C(=O)CCCn3cncn3)C2)C1=O (centres undefined) | -10.51%
83 | CC(C)OC(=O)CN1N=C(C(=O)N2CCCC2)S(=O)(=O)c2ccccc21 | 15.65%
84 | Cc1[nH]ncc1CCCNC(=O)Nc1ccc(S(C)(=O)=O)nc1 | 0.4286%
85 | Cc1cc(S(=O)(=O)NCC[S+](C)[O-])c(F)cc1F (centres undefined) | 90.6%
86 | CN(C)CC1COCCN1C(=O)c1ccccc1C(=O)c1ccccc1.O=CO (centres undefined) | -10.61%
87 | COc1ccc(NC(=O)Cn2nc(C)c(C(C)=O)c2C)cc1 | 9.099%
88 | CN(C)CCOCc1ncn2c1CN(c1ncc(F)cn1)CCC2.O=C(O)C(F)(F)F | -8.613%
89 | N#Cc1cccnc1NCc1cccc(C(=O)NCC2CCCCO2)c1 (centres undefined) | -17.65%
90 | O=c1c(CN2CCCCCC2)coc(O)c1CN1CCOCC1 | 99.75%
91 | O=C(N1CCCC1)N1Cc2nccn2CC(COc2cccnc2)C1.O=C(O)C(F)(F)F (centres undefined) | 96.45%
92 | COCC1CC2(CCN(C(=O)c3cnc4ccccc4c3)CC2)CO1.O=C(O)C(F)(F)F (centres undefined) | 5.909%
93 | CCOC(=O)C1CCN(C(=O)c2cc(Br)ccc2-n2cnnn2)CC1 | 129.1%
94 | O=C(c1ccc2[nH]c(=O)[nH]c2c1)N1CCC(Nc2cccnn2)CC1 | 102.4%
95 | CC(=O)N[C@H]1C[C@@H](c2nc(-c3ccc4c(c3)OCO4)no2)N(C)C1 | -4.728%
96 | COCC(C)N1CCc2onc(-c3ccc(C(F)(F)F)cc3)c2C1 (centres undefined) | -24.24%
97 | CC1CN(C)c2ccccc2CN1C(=O)c1ccoc1 (centres undefined) | -34.7%
98 | CC(C)OCCCNC(=O)CS(=O)(=O)Cc1ccc(Cl)cc1 | 111.2%
99 | COc1ccc(CNC(=O)NCc2nc(C)c(C)s2)cn1 | -2.055%
